Assay results: PubChem BioAssay AID1259336 (Sattelle Laboratory, UCL Respiratory, Division of Medicine, …, 2017)
Values without a mark were called inactive. No stated cut-off is given here; in the data, active means log2 fold change growth below about -1.8; inactive means the rest.

Assay: anthelmintic activity against nematode growth – whole organism, log2 fold change (AID 1259336);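 further: growth scored by imaging after five days at 20 °C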
Conditions: C. elegans growth, anthelmintic screen; active compounds read low

Compound: O=[N+]([O-])c1cn2c(n1)OC[C@@H](OCc1ccc(OC(F)(F)F)cc1)C2
- log2 fold change growth: -0.142

Compound: O=C(Nc1nc(-c2ccccn2)cs1)c1cncn1-c1ccccc1
- log2 fold change growth: -0.307

Compound: CCOC(=O)c1c(NC(=O)c2c(F)c(F)c(F)c(F)c2F)sc(C(N)=O)c1C
- log2 fold change growth: 0.119

Compound: CCOc1ccccc1N[C@@H](C)C(=O)Nc1cc(C(F)(F)F)ccc1N1CCOCC1
- log2 fold change growth: -1.5

Compound: COc1cc(Br)cc2cc(C(=O)Nc3cccc(C(F)(F)F)c3)c(=O)oc12
- log2 fold change growth: 0.421

Compound: Nc1cccnc1Nc1ccc(Cl)cc1
- log2 fold change growth: 0.497

Compound: FC(F)(F)c1cccc(-c2nc3c(NCc4ccncc4)nccc3[nH]2)c1
- log2 fold change growth: 0.0714

Compound: O=C(NCc1ccoc1)N1CCN(Cc2ccc3c(c2)OCO3)CC1
- log2 fold change growth: 0.212

Compound: CCCCc1ccc(NC(=O)Nc2ccc(O[C@H]3CCCC[C@@H]3N(C)c3ccccc3)c(F)c2)cc1
- log2 fold change growth: -0.0752

Compound: Cc1cc2ccccc2n1CC(=O)N1C[C@@H](C(=O)N2CCCCC2)Oc2ccccc21
- log2 fold change growth: 0.0798

Compound: CCOc1ccc2cc(-c3nn(C(C)(C)C)c(N)c3C(N)=O)cnc2c1
- log2 fold change growth: -0.647

Compound: Nc1nccc2ccc(Oc3ccncc3)cc12
- log2 fold change growth: 0.145

Compound: Cc1ccc2nc(Cl)c(CNCc3cccs3)cc2c1
- log2 fold change growth: -0.121

Compound: COc1ccc(-c2cnc3ccc(N4CCCC4)nn23)cc1OC
- log2 fold change growth: -0.625

Compound: c1ccc(Oc2ccc(-c3cncc(-c4ccc5[nH]ccc5c4)n3)cc2)cc1
- log2 fold change growth: -1.03

Compound: COc1ccc2nc(C)cc(OCC(=O)NCc3ccccc3)c2c1
- log2 fold change growth: 0.118

Compound: COc1ccc(-c2cc(NC(=O)c3ccc(F)cc3Cl)ccc2OC)cc1
- log2 fold change growth: 0.039

Compound: COc1ccc(OC)c(NCc2ccc3nc(N)nc(N)c3c2Cl)c1
- log2 fold change growth: 0.162

Compound: O=C(Nc1cccc(-c2ccc(NCCCN3CCCC3)nc2)c1)c1ccccc1
- log2 fold change growth: 0.467

Compound: Cc1cccc(Cn2ccc(NC(=O)c3ccc4c(c3)OCO4)n2)c1
- log2 fold change growth: -0.327

Compound: COc1ccc(-c2cncc3ccc(C(=O)NCCCn4ccnc4)nc23)cc1
- log2 fold change growth: 0.283

Compound: Cc1ccc(Oc2ccc(NC(=O)CNc3ccccc3N3CCCC3=O)cc2)cc1
- log2 fold change growth: 0.0475
